From PubChem BioAssay
An excerpt weighted towards active compounds, which were near 0.78% of everything screened.
PKA-R2B activ = activates the human PKA-R2B holoenzyme complex; P22694+P31323; activation, % at 11.4 µM; 340,000 tested, 0.079% active; PKA-R2B holoenzyme dissociation, Cy5-IP20 fluorescence polarization; R2B truncated from residue 108, S112A mutant; 0% DMSO only, 100% 113 µM cGMP;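 active = activation above a cutoff set at the mean over all compounds plus 3 SD, cut at about 18% in these data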;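 also: higher means more holoenzyme dissociation and a rise in polarization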
Target sequence (P31323 whole entry, looked up, other chains not shown, the tested form may be a part): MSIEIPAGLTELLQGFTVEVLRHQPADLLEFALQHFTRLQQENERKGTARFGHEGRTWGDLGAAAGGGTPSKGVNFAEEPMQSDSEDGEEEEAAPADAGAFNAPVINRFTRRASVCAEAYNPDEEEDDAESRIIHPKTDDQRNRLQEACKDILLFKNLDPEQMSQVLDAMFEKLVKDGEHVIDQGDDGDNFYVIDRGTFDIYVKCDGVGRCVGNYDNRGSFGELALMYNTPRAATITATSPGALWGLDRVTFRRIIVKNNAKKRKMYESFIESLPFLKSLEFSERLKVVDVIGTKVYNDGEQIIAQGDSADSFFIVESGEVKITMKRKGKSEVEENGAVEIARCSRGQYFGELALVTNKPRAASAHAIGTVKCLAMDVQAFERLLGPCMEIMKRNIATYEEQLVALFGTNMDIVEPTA
PolyA inh = inhibitors of polyadenylation in S. cerevisiae; 300,000 tested, 0.02% active; activity score, % at 12 µM; AID 1875; S. cerevisiae SKY197-pL101 polyadenylation reporter, beta-gal luminescence; efflux-impaired pdr1/pdr3 knockout yeast; score 100 = 6 SD above DMSO;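 active = lowest replicate activity score at least 50, where 100 means six control SD above control mean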;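 also: yeast exposed to compound for 9 h at 30 °C; higher score means more reporter readthrough which indicates perturbed polyadenylation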
Yeast superoxide = lowers age-related superoxide in aged yeast cells; S. cerevisiae aged cells, superoxide DHE fluorescence; stronger effect = lower value; superoxide response (% of plate mean), % at 10 µM; 330,000 tested, 0.18% active; AID 2690;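 active = superoxide response under a set limit, about three screen SD below normal, cut at about 65% in these data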;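 also: yeast aged for seven days with compound at 30 °C before DHE staining; 100% = average MFI of all compound-treated wells on the plate with controls excluded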
PKA-R1A act = activates the PKA-R1A holoenzyme complex; P00514+P68181; PKA-R1A dissociation, Cy5-IP20 fluorescence polarization; scaled: DMSO 0%, 113 µM cGMP 100%; activation, % at 11.4 µM; 340,000 tested, 0.083% active;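 active = percent activation above the mean of all tested compounds plus 3 SD, cut at about 19% in these data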;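 also: higher means more PKAc released from R1A so a rise in polarization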
GASC-1 inh = human JMJD2C demethylase inhibition | Q9H3R0 | GST-JMJD2C(1-420) H3K9me3 demethylation, DELFIA europium | inhibition, % at 2.35 µM | 330,000 tested, 0.069% active | AID 2099;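 active = more than half of a compound's replicate wells show inhibition beyond 50%, single wells judged on their own value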;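 also: signal counts dimethyl H3K9 product captured on neutravidin plate; 0% = median of DMSO wells and 100% = 0.3 times that DMSO median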
V-ATPase pHluor = alters yeast V-ATPase proton transport; S. cerevisiae, pHLuorin cytosolic pH fluorescence; response, % at 10 µM; 350,000 tested, 0.37% active; AID 504577; in the data active = response mostly above about 7.3%, no sharp cut-off; inactive = mostly below about 5.4%; also: actives read high
* marks the source's active call; other numbers are inactive results; · = not tested or not shown.

SMILES | PKA-R2B activ | PolyA inh | Yeast superoxide | PKA-R1A act | GASC-1 inh | V-ATPase pHluor
Cc1nn(Cc2c(F)c(F)c(F)c(F)c2F)c(C)c1NC(=O)c1ccc(COc2cc(Cl)ccc2Cl)cc1 | -7.3 | 10.2 | 89.8 | 3.7 | -4.6 | 2.1
Oc1ccc(-c2csc(Nc3ncccn3)n2)c(O)c1 | -8.5 | -7.8 | 89.2 | -5.4 | -14.4 | 15.0*
CC(=O)Nc1ccc(NC(=O)N(c2ccccc2)c2ccccc2)cc1 | -3.4 | -13.0 | 96.7 | 4.3 | -15.0 | 3.2
COc1ccc(/C=c2\s/c(=C/C(=O)c3ccc(C)cc3)[nH]c2=O)c(OC)c1 | 7.0 | -14.2 | 102.7 | -26.8 | -1.1 | -8.2
CCN(CC)S(=O)(=O)c1cc(OCC(N)=O)c(C)cc1Cl | -7.6 | 14.6 | 103.1 | 3.4 | 15.2 | 14.5*
Nn1c(SC/C=C/c2ccccc2)nnc1-c1ccco1 | -6.1 | 1.9 | 90.9 | 2.5 | -1.7 | 18.2*
O=C(CSc1ccc(Cl)cc1)NC1CCCC1 | -5.5 | 22.2 | 99.6 | -5.0 | 99.5 | -0.9
COc1ccc(CCC(C)NC2C3CC4CC(C3)CC2C4)cc1 (stereo not given) | -1.2 | -22.0 | · | 4.0 | 9.8 | 15.8*
COC(=O)C1C2C=CC3(CN(Cc4ccco4)C(=O)C13)O2 (stereo not given) | -2.3 | 0.3 | 97.6 | 5.4 | 0.3 | 3.6
Cc1ccccc1/C=C/c1cc[n+](C)cc1 | 8.6 | 2.0 | 98.3 | 8.8 | -1.2 | -0.9
Cn1cccc1-c1nc2ccc(NC(=O)c3cccs3)cc2[nH]1 | 12.0 | 3.5 | 95.9 | 7.8 | 58.2* | 3.5
C[C@]12CC[C@@H]3c4ccc(O)cc4CC[C@H]3[C@@H]1CCC2=O | 1.1 | 32.8 | 91.0 | 1.6 | 1.7 | 92.6*
COc1c(Cl)cc(Cl)cc1CNCCNCC(C)O (stereo not given) | -3.5 | 1.3 | 115.3 | 7.0 | 1.1 | 0.3
O=C(CN1CCc2ccccc2C1)Nc1ccc(OC(F)(F)F)cc1 | -8.8 | 1.3 | 101.0 | -9.8 | 6.0 | -1.5
CCOC(=O)c1c(C)c(C(=O)Nc2cc(OC)ccc2OC)c(C)n1CC | -2.8 | -37.2 | 86.8 | -4.5 | 6.3 | 14.9*
Cc1ccccc1-c1ccc(=O)n(CC(=O)Nc2ccc(N3CCOCC3)cc2)n1 | -10.6 | -9.5 | 103.8 | -3.4 | 57.3* | 1.7
Cn1ccc(NC(=O)Nc2cccc([N+](=O)[O-])c2)n1 | · | 0.8 | 115.0 | · | -5.7 | 0.2
O=C(Nc1cc([N+](=O)[O-])c2[nH]c(=O)c3ccccc3c2c1)C(F)(F)F | -7.5 | · | · | -2.7 | · | -1.2
Cc1cc(Cl)ccc1C(=O)C1CCCN(C(=O)c2snnc2C)C1 (stereo not given) | -1.1 | 54.5* | 99.4 | -1.2 | 0.5 | -1.8
CC12C=CC3(CN(Cc4ccccc4)C(=O)C3C1C(=O)NCc1ccco1)O2 (stereo not given) | 4.2 | 4.2 | 104.9 | -2.4 | 4.6 | 16.9*
C/C(Cn1nc([N+](=O)[O-])cc1C)=N\NC(=O)COc1ccc(Cl)cc1Cl | 4.5 | -16.5 | 55.0* | 6.4 | 0.9 | -2.4
O=C(COC(=O)c1ccc([N+](=O)[O-])s1)c1ccc[nH]1 | -3.9 | · | 140.2 | 0.0 | -8.9 | 39.2*
O=C(NCc1ccco1)c1ccc2c(c1)N(Cc1ccc(Cl)cc1)CCS2 | -16.6 | -6.7 | 96.9 | 6.5 | -2.5 | 13.5*
Cc1ccccc1-c1nc(CS(=O)(=O)CC(=O)NCCCN2CCOCC2)c(C)o1 | 2.6 | 7.8 | 103.1 | 8.9 | 54.1 | -1.1
O=C(CN1CCN(c2ccccn2)CC1)Nc1cccc(S(=O)(=O)N2CCOCC2)c1 | -5.7 | -0.4 | 117.9 | -3.1 | 8.3 | -0.6
O=S(=O)(c1ccc(Cl)cc1)c1ccccn1 | 0.1 | 4.2 | 101.1 | 1.2 | 1.5 | -7.3
COc1cccc(-n2nnc3c(=O)n(Cc4ccccc4F)cnc32)c1 | 8.2 | -16.6 | 108.1 | 8.8 | 92.3* | 0.5
